Outcome and AC50 data for three molecules are collected here from PubChem BioAssay (EPA / NIEHS).

Usually AC50 stands for the midpoint of the concentration-response curve, whichever way the signal moves.

Structures are written as SMILES. The source made the active and inactive calls. The calls were made as follows: active = hit-call score of the fitted dose curve at least 0.9, where 1 is the maximum; inactive = score below 0.9.

Read-out in assay [1]: Interleukin-1 alpha (IL1a), IL1A (gene 3552)
Nature of the assay: BSK_KF3CT_IL1a: BioMAP Diversity Plus: KF3CT Assay for Interleukin-1 alpha (IL1a) Biomarker Activity (AID 2283070). To be noted: primary human keratinocytes with fibroblasts; actives raise or lower the signal. The essentials: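 Readout is IL-1a level by ELISA, compared bidirectionally with DMSO as baseline. Cells: human keratinocytes co-cultured with foreskin fibroblasts, harvested 24 h post-dose.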

Read-out in assay [2]: TIMP metallopeptidase inhibitor 2 (TIMP2), TIMP2 (gene 7077)
Nature of the assay: BSK_KF3CT_TIMP2: BioMAP Diversity Plus: KF3CT Assay for TIMP metallopeptidase inhibitor 2 (TIMP2) Biomarker Activity (AID 2283071). The note with it: primary human keratinocytes with fibroblasts; actives raise or lower the signal. The essentials: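 TIMP-2 measured by ELISA at 24 h in human keratinocyte/fibroblast primary co-cultures exposed to chemicals. Both increases and decreases were fitted against DMSO. Parallel cultures were stained with SRB for total protein as an overt-cytotoxicity check.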

Read-out in assay [3]: Transforming growth factor beta 1 (TGFb1), TGFB1 (gene 7040)
Nature of the assay: BSK_KF3CT_TGFb1: BioMAP Diversity Plus: KF3CT Assay for Transforming growth factor beta 1 (TGFb1) Biomarker Activity (AID 2283072). To be noted: primary human keratinocytes with fibroblasts; actives raise or lower the signal. The essentials:
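ELISA quantifies TGF-b1 at 24 h post-dose in a primary human skin co-culture of keratinocytes and fibroblasts, with gain or loss judged against DMSO. Parallel SRB total-protein staining flags overt cytotoxicity.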

Read-out in assay [4]: C-C motif chemokine 2 (Homo sapiens) (UniProt P13500)
Nature of the assay: BSK_KF3CT_MCP1: BioMAP Diversity Plus: KF3CT Assay for Monocyte Chemoattractant Protein 1 (MCP1/CCL2) Biomarker Activity (AID 2283073). To be noted: primary human keratinocytes with fibroblasts; actives raise or lower the signal. In outline: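 Keratinocytes and foreskin fibroblasts were co-cultured, dosed with chemical, and sampled 24 h later. MCP-1 was quantified by ELISA, and the endpoint was analyzed with bidirectional fitting using DMSO as negative control.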

Read-out in assay [5]: Matrix Metallopeptidase 9 (MMP9), MMP9 (gene 4318)
Nature of the assay: BSK_KF3CT_MMP9: BioMAP Diversity Plus: KF3CT Assay for Matrix Metallopeptidase 9 (MMP9) Biomarker Activity (AID 2283074).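 As to AC50: MMP9 protein level quantified by ELISA in the co-culture.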 To be noted: primary human keratinocytes with fibroblasts; actives raise or lower the signal. In outline: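 Values come from bidirectional fitting relative to DMSO of MMP-9 levels, which were measured by ELISA. Measurements were taken 24 h after chemical dosing of a keratinocyte and foreskin fibroblast co-culture.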

Read-out in assay [6]: urokinase plasminogen activator (uPA), PLAU (gene 5328)
Kind of assay: BSK_KF3CT_uPA: BioMAP Diversity Plus: KF3CT Assay for urokinase plasminogen activator (uPA) Biomarker Activity (AID 2283075). To be noted: primary human keratinocytes with fibroblasts; actives raise or lower the signal. In outline:
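Values derive from bidirectional fitting against DMSO controls. Keratinocyte/foreskin fibroblast co-cultures received chemical; 24 h later uPA was detected by ELISA, with SRB total-protein staining in parallel wells for overt cytotoxicity.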

Read-out in assay [7]: CD40, CD40 (gene 958)
Kind of assay: BSK_LPS_CD40: BioMAP Diversity Plus: LPS Assay for CD40 Biomarker Activity (AID 2283076). The note with it: primary human HUVEC with PBMC; actives raise or lower the signal. In outline:
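CD40 signal, measured by ELISA, is fitted in both directions relative to DMSO vehicle. The system is an LPS-driven human vascular primary co-culture of endothelial cells and PBMC, sampled 24 h after compound addition.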

Read-out in assay [8]: E-selectin (Homo sapiens) (UniProt P16581)
Kind of assay: BSK_LPS_Eselectin: BioMAP Diversity Plus: LPS Assay for Eselectin Biomarker Activity (AID 2283077). The note with it: primary human HUVEC with PBMC; actives raise or lower the signal. The essentials:
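Signal of E-selectin, detected by ELISA, served as the endpoint; cells were umbilical vein endothelium with PBMC, read 24 h after treatment. DMSO defined baseline, and both increases and decreases were fitted.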

Read-out in assay [9]: Interleukin-8 (IL8), CXCL8 (gene 3576)
Kind of assay: BSK_LPS_IL8: BioMAP Diversity Plus: LPS Assay for Interleukin-8 (IL8) Biomarker Activity (AID 2283078). To be noted: primary human HUVEC with PBMC; actives raise or lower the signal. The essentials: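 Endothelial cells and PBMC from human donors are co-cultured, treated with chemicals and LPS, then assayed for IL-8 by ELISA after 24 h. Parallel SRB staining (0.1% SRB after 10% TCA fixation, 560 nm) flags cytotoxicity.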

Assay [10] is described as follows: BSK_LPS_SRB: Viability Assessment in the BioMAP Diversity Plus: LPS Assay (AID 2283079).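 Also: total protein by sulforhodamine B absorbance as a cytotoxicity measure; measured one day after compound addition; fitted in both directions against DMSO so loss or gain of signal counts.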 The note with it: primary human HUVEC with PBMC. The essentials:
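Overt cytotoxicity was gauged by sulforhodamine B total-protein staining in a primary human vascular endothelial and mononuclear cell co-culture 24 h post-dosing. Activity was fitted in both directions relative to DMSO.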

Read-out in assay [11]: Interleukin-1 alpha (IL1a), IL1A (gene 3552)
Kind of assay: BSK_LPS_IL1a: BioMAP Diversity Plus: LPS Assay for Interleukin-1 alpha (IL1a) Biomarker Activity (AID 2283080). To be noted: primary human HUVEC with PBMC; actives raise or lower the signal. The essentials: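 Measured: IL-1 alpha via ELISA at 24 h in LPS-activated human umbilical vein endothelium–PBMC co-culture. Baseline: DMSO, bidirectional fitting.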

Read-out in assay [12]: Monocyte Chemoattractant Protein-1 (MCP1), CCL2 (gene 6347)
Nature of the assay: BSK_LPS_MCP1: BioMAP Diversity Plus: LPS Assay for Monocyte Chemoattractant Protein-1 (MCP1) Biomarker Activity (AID 2283081).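 As to AC50: secreted MCP-1 protein quantified by ELISA in culture supernatant.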 To be noted: primary human HUVEC with PBMC; actives raise or lower the signal. In outline:
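LPS-stimulated HUVEC/PBMC co-culture; chemical, 24 h; MCP-1 by ELISA; bidirectional fit vs DMSO; cytotoxicity via SRB (0.1% stain, 10% TCA fix, 560 nm) in parallel wells.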

The nature of assay [13]: BSK_LPS_PGE2: BioMAP Diversity Plus: LPS Assay for Prostaglandin E2 (PGE2) Biomarker Activity (AID 2283082). To be noted: primary human HUVEC with PBMC; actives raise or lower the signal. The essentials: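 PGE2 release measured by ELISA in an LPS-activated co-culture of human umbilical vein endothelial cells and peripheral blood mononuclear cells, read at 24 h post-dosing. DMSO served as baseline for bidirectional curve fitting.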

Read-out in assay [14]: Macrophage colony-stimulating factor (MCSF), CSF1 (gene 1435)
Nature of the assay: BSK_LPS_MCSF: BioMAP Diversity Plus: LPS Assay for Macrophage colony-stimulating factor (MCSF) Biomarker Activity (AID 2283083). To be noted: primary human HUVEC with PBMC; actives raise or lower the signal. The essentials: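 Compound is added to a human vascular primary co-culture of umbilical vein endothelium and blood mononuclear cells. After 24 h, M-CSF is quantified by ELISA. Signal changes are fitted in both directions against DMSO.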

Read-out in assay [15]: Tissue Factor, F3 (gene 2152)
Nature of the assay: BSK_LPS_TissueFactor: BioMAP Diversity Plus: LPS Assay for Tissue Factor Biomarker Activity (AID 2283084). To be noted: primary human HUVEC with PBMC; actives raise or lower the signal. In outline:
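In this co-culture system of umbilical vein endothelium with PBMC, stimulated with LPS, cell-surface CD142 is detected by ELISA at 24 h. Endpoint values derive from bidirectional fitting, DMSO serving as baseline.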

Read-out in assay [16]: Tumor necrosis factor (Homo sapiens) (UniProt P01375)
Kind of assay: BSK_LPS_TNFa: BioMAP Diversity Plus: LPS Assay for Tumour Necrosis Factor alpha (TNFa) Biomarker Activity (AID 2283085).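 As to AC50: TNFa protein level quantified by ELISA in the co-culture.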 The note with it: primary human HUVEC with PBMC; actives raise or lower the signal. The essentials: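 TNFa was quantified by ELISA in LPS-activated co-cultures of human endothelial cells and PBMC, 24 h post-dosing. Both increases and decreases versus DMSO were fitted.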

Read-out in assay [17]: Vascular cell adhesion molecule 1 (VCAM1), VCAM1 (gene 7412)
Kind of assay: BSK_LPS_VCAM1: BioMAP Diversity Plus: LPS Assay for Vascular cell adhesion molecule 1 (VCAM1) Biomarker Activity (AID 2283086). The note with it: primary human HUVEC with PBMC; actives raise or lower the signal. In outline:
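VCAM-1 quantified by ELISA in an LPS-activated co-culture of human endothelial cells and peripheral blood mononuclear cells, read 24 h post-treatment. Fitted in both directions versus DMSO; parallel SRB staining flags overt cytotoxicity.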

Read-out in a further assay: CD38, CD38 (gene 952)
Kind of assay: BSK_SAg_CD38: BioMAP Diversity Plus: SAg Assay for CD38 Biomarker Activity (AID 2283087). The note with it: primary human HUVEC with PBMC; actives raise or lower the signal. In outline:
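CD38 quantified by ELISA (fluorescence) in a superantigen-activated endothelial cell–PBMC co-culture at 24 h post-dose. Activity fitted in both directions relative to DMSO; parallel SRB and Alamar Blue cytotoxicity read-outs.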

Read-out in another assay: CD69, CD69 (gene 969)
Nature of the assay: BSK_SAg_CD69: BioMAP Diversity Plus: SAg Assay for CD69 Biomarker Activity (AID 2283089).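 As to AC50: cell surface CD69 protein quantified by ELISA with fluorescence detection.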 The note with it: primary human HUVEC with PBMC; actives raise or lower the signal. In outline: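 HUVEC co-cultured with PBMC were dosed with chemical, and CD69 was measured by ELISA with fluorescence read-out 24 h later. Bidirectional curve fitting used DMSO as negative control and activity baseline.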

Read-out in assay [18]: CD40, CD40 (gene 958)
Kind of assay: BSK_SAg_CD40: BioMAP Diversity Plus: SAg Assay for CD40 Biomarker Activity (AID 2283088). The note with it: primary human HUVEC with PBMC; actives raise or lower the signal. In outline:
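Fluorescence ELISA read-out of CD40 from umbilical vein endothelium plus peripheral blood mononuclear cells, sampled 24 h after dosing. Values come from bidirectional curve fitting with DMSO as baseline.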

Chain of E-selectin (Homo sapiens) (P16581 whole entry, looked up): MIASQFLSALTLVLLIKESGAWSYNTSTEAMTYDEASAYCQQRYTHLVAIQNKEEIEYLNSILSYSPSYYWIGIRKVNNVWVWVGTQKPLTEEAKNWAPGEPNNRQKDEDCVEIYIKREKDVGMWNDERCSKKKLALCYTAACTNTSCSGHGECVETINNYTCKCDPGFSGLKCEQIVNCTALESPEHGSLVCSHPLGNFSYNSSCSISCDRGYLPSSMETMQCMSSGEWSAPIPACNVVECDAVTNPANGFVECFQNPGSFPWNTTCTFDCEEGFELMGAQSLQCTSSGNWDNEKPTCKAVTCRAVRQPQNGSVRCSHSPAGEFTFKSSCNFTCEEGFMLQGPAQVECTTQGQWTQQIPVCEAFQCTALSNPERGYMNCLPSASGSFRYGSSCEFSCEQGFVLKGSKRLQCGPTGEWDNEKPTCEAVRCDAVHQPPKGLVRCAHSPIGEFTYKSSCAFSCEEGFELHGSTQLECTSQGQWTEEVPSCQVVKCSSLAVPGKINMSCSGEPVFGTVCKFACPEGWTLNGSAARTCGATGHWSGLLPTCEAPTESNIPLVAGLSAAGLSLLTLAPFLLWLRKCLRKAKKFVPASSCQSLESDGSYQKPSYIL
Chain of Tumor necrosis factor (Homo sapiens) (P01375 whole entry, looked up): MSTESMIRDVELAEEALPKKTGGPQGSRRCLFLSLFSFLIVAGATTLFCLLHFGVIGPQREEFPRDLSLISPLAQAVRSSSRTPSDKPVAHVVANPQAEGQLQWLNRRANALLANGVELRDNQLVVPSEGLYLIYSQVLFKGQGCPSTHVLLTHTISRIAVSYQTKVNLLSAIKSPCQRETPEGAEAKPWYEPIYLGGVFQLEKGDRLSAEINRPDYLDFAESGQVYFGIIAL

Consider `CCC(=NOC/C=C/Cl)C1=C(O)CC(C2CCOCC2)CC1=O` (stereo unspecified), for which the result in assay [1], in assay [2], in assay [3], in assay [4], in assay [5] and in assay [6] was inactive. Besides, the outcome in the assay with CD40, CD40 (gene 958) [7] is “inactive”; in assay [8] it was “inactive”; in assay [9], “inactive”; in assay [10] it was “inactive”; in assay [11], “inactive”; in [12], “inactive”. The outcome in assay [13] was “inactive”; in [14], “inactive”; in [15], “inactive”; in assay [16], “inactive”; in assay [17] it was “inactive”; with CD38, CD38 (gene 952), “inactive”. Besides, the outcome with CD69, CD69 (gene 969) was inactive.
For the molecule `COP(=O)(OC)C(O)C(Cl)(Cl)Cl` (stereo unspecified), the result in assay [1], in assay [2], in assay [3], in [4], in assay [5] and in [6] was inactive. Also, the outcome in the assay with CD40, CD40 (gene 958) [7] was “inactive”; in [8], “inactive”; in [10], “inactive”; in assay [11], “inactive”; in assay [12], “inactive”; in assay [14] it was “inactive”. Further, the outcome in assay [15] was “inactive”; in assay [16] it was “inactive”; in [17], “inactive”; with CD38, CD38 (gene 952) it was “inactive”; with CD40, CD40 (gene 958) [18] it was “inactive”; with CD69, CD69 (gene 969) it was “inactive”.
On to `CCC(CC)Nc1c([N+](=O)[O-])cc(C)c(C)c1[N+](=O)[O-]`, for which the result in assay [1], in assay [2], in assay [3], in assay [4], in assay [6] and in [13] was inactive. For the same molecule, the result in [15] was inactive. Also, the AC50 in assay [5] was 8.34 µM (active); with CD40, CD40 (gene 958) [7], 20 µM (active); in [8], 16.8 µM (active); in [9] it was 18 µM (active); in assay [10], 20 µM (active); in assay [11], 36.1 µM (active). Further, the AC50 in [12] is 20 µM (active); in [14], 18.9 µM (active); in assay [16] it was 26.4 µM (active); in assay [17] it was 15 µM (active); with CD38, CD38 (gene 952), 28.5 µM (active); in the assay with CD69, CD69 (gene 969) it was 20 µM (active).
